Results on four molecules are retold here after PubChem BioAssay (EPA / NIEHS).

The target in assay [1] is rat Glutamate, MK-801 Agonist Site (GluNMDA_MK801), Grin1 (gene 24408) (UniProt P35439). As to the kind of experiment: NVS_LGIC_rGluNMDA_MK801_Agonist: NovaScreen (NVS) Ligand-Gated Ion Channel Assay for rat Glutamate, MK-801 Agonist Site (GluNMDA_MK801) (AID 2283340). The method, boiled down: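 Radioligand binding at MK-801 site in rat forebrain membranes, 1.5 h incubation, filter-based scintillation counting. Initially 25 uM in duplicate; actives then run in concentration-response up to 50 uM, fitted for gain of signal versus DMSO.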

Assay [2] deals with rat Glycine Receptor, Strychnine-sensitive (GlyRStrySens), Glra1 (gene 25674) (UniProt P07727). As to the kind of experiment: NVS_LGIC_rGlyRStrySens: NovaScreen (NVS) Ligand-Gated Ion Channel Assay for rat Glycine Receptor, Strychnine-sensitive (GlyRStrySens) (AID 2283341). In outline:
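Radioligand displacement on rat spinal cord membranes, 1 hr, filter scintillation read-out. Single-concentration duplicate screen at 25 uM; chemicals meeting threshold (e.g., 30% inhibition) rerun in concentration-response up to 50 uM. Loss of binding fitted versus DMSO.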

Assay [3] relates to guinea pig Histamine Receptor (H2), gene 100729734. Put plainly: NVS_GPCR_gH2: NovaScreen (NVS) G Protein-Coupled Receptor Assay for guinea pig Histamine Receptor (H2) (AID 2283342). In outline:
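Radioligand displacement on guinea pig striatal membranes, 1 h after dosing, filter-based scintillation counting; loss of signal versus DMSO. Single-point screen at 25 uM in duplicate, then concentration-response up to 50 uM.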

Inconclusive results are not listed. Calls of active or inactive are those of the source. How the source made its calls: active means hit-call score of the fitted dose curve at least 0.9, where 1 is the maximum; inconclusive means response in the unintended direction; inactive means score below 0.9.

rat Glycine Receptor, Strychnine-sensitive (GlyRStrySens), Glra1 (gene 25674), sequence (P07727 whole entry, looked up): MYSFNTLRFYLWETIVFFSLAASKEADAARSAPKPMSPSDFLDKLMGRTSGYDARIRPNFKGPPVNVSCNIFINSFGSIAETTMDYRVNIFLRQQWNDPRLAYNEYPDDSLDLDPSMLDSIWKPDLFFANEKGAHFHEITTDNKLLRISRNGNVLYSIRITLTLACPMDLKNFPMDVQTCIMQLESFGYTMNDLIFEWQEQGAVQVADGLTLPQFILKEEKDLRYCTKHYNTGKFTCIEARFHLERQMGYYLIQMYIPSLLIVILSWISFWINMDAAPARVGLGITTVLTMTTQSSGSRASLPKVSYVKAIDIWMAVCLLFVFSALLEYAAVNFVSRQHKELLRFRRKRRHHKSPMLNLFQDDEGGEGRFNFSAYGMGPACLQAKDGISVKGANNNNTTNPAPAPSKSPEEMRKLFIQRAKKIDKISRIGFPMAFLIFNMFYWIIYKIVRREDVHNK

For the molecule `NC1CCCCC1`, in assay [1], the molecule was called inactive.
With `CCCCC(CC)CO` (centres undefined), in assay [2], the molecule was called inactive.
On to `CS(=O)(=O)c1ccc([C@@H](C[C@H]2CCC(=O)C2)C(=O)Nc2cnccn2)cc1Cl`, for which the half-maximal activity concentration (AC50) in assay [3] is 4.3 nM (active).
For the molecule `CC(=O)O[C@]1(C(C)=O)CC[C@H]2[C@@H]3C=C(Cl)C4=CC(=O)[C@@H]5C[C@@H]5[C@]4(C)[C@H]3CC[C@@]21C`, in assay [3], the result was inactive.

As a reminder, the AC50 is the midpoint of the concentration-response curve, whichever way the signal moves.
